The full list was thinned out, with hits kept by preference.
RBX1-CUL1 inh: inhibitors of human ROC1-CUL1 ubiquitin ligase activity; P62877+Q13616; in vitro K48 di-Ub FRET, acceptor:donor ratio, 45 min; inhibition, % at 10 µM; actives 0.6% (n = 140,000); in the data active = inhibition above about 25%
Target sequence (P62877 whole entry, looked up): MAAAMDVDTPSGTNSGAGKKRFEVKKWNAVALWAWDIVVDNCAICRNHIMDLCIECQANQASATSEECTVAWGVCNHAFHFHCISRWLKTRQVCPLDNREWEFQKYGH
Target sequence (Q13616 whole entry, looked up): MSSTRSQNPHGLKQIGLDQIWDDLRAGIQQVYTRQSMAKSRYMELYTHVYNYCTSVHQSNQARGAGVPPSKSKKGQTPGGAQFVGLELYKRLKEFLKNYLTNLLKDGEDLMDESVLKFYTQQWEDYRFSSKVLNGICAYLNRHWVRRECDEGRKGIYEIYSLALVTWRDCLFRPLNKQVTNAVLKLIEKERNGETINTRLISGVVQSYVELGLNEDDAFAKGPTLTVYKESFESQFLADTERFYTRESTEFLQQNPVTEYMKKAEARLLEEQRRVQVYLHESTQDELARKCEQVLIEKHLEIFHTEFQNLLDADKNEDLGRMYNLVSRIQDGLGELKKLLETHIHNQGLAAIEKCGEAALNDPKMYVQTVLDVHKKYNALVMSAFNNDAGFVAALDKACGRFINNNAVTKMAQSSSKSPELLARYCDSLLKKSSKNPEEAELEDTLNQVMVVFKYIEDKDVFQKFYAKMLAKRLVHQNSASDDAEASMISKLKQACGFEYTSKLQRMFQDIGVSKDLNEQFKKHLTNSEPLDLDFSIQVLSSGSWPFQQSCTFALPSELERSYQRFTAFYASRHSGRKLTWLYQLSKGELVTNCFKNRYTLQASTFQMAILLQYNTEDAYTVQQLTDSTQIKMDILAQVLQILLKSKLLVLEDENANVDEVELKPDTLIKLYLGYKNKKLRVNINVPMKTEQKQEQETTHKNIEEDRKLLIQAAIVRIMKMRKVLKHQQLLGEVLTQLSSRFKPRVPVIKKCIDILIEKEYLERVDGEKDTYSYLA
Of the large screens only hits and unclear results are named; the others gave an inactive call.

Nc1ccc(Oc2ccc3nc(-c4ccccn4)c(-c4ccccn4)nc3c2)cc1	none
Cc1cc(Br)c(OCC(=O)N/N=C/c2ccc(-c3ccc(C)c(Cl)c3)o2)c(Br)c1	none
COC(=O)[C@@H]1CCCN1Cc1nc(NCCc2ccccc2OC)c2ccccc2n1	none
Cc1c(N2C(=O)/C(=C/c3ccc(Cl)cc3Cl)SC2=S)c(=O)n(-c2ccccc2)n1C	none
CC(C)(C)c1ccc(C(=O)NNC(=O)c2ccc(Cl)c(Cl)c2)cc1	none
N=C1/C(=C/c2cccc(Br)c2)C(=O)N=C2SC(C(F)(F)F)=NN12	none
O=C(NCc1ccco1)c1ccc(-c2ccc(Cl)cc2Cl)o1	none
O=C(/C=C/c1ccco1)NCC12CC3CC(C1)CC(CNC(=O)/C=C/c1ccco1)(C3)C2	RBX1-CUL1 inh 103.3
c1ccc2c(c1)cc(N1CCCC1)c1ccccc12	RBX1-CUL1 inh 89.7
O=C(CSc1ccccc1)N1CCc2onc(-c3ccc(Cl)cc3)c2C1	none
CCN=C1CC=C(Br)C=C(C(=O)/C=C/c2ccc(OC)c(OC)c2)C1=O	none
Cc1ccc2nc3c(cc(C(=O)N4CC(C)CC(C)C4)n3C)c(=O)n2c1 (stereo not given)	none
COc1ccc(C(=O)CSc2nc(-c3ccccc3)c(-c3ccccc3)[nH]2)cc1	none
CC(=O)Oc1c(Cl)c(=O)n(C)c2ccccc12	RBX1-CUL1 inh 60.0
O=C1SC(SCc2ccccc2Cl)=N/C1=C\C=C\c1ccco1	RBX1-CUL1 inh 88.1
CC[n+]1cc(Cl)nc(-c2ccccc2)c1-c1ccccc1	RBX1-CUL1 inh 39
COC(=O)c1cccc(-c2ccc(C=C3C(=O)OC(c4ccccc4)OC3=O)o2)c1 (stereo not given)	none
O=C(NN1C(=O)/C(=C/c2ccc(Cl)cc2Cl)SC1=S)c1ccccc1Cl	none
CN1CCN(c2cc3ccccc3c(=O)c3ccccc23)CC1	none
CSc1ccc(C(c2c(C)n(C)n(-c3ccccc3)c2=O)C2C(=O)Oc3ccccc3C2=O)cc1 (stereo not given)	none
O=C1C(=Nc2ccc(F)cc2)C(N2CCOCC2)C(=O)c2ccccc21 (stereo not given)	RBX1-CUL1 inh 50
CCc1nnc(NC(=O)CCSCCC(=O)Nc2nnc(CC)s2)s1	RBX1-CUL1 inh 37
CCCc1nnc(SCc2cccc(C)c2)n1N	none
CC(=O)OC[C@H]1O[C@@H](N=C2C([N+](=O)[O-])C(=O)N(C)C(=O)N2C)[C@H](OC(C)=O)[C@@H](OC(C)=O)[C@@H]1OC(C)=O (stereo not given in full)	none
O=S(=O)(c1ccc(I)cc1)N1CCSC1c1ccco1 (stereo not given)	none
CCOC(=O)C1=C(c2ccccc2)N=c2s/c(=C\c3ccccc3OCC)c(=O)n2C1c1cccc(OC)c1 (stereo not given)	none
CCOCC(=O)Nc1ccccc1C(=O)O	RBX1-CUL1 inh 103
O=C1/C(=C\c2ccccc2)N=C2SC=C(c3ccc(Br)cc3)N12	none
Cc1ccc(NC(=O)CN2C(=O)c3ccccc3C2=O)cc1Cl	none
Nc1sccc1C(=O)c1ccccc1	none
CC(=O)NC1=NC(=O)/C(=C/c2sccc2C)S1	none
COc1ccc(C2c3c(C)nn(-c4ccc(C)cc4)c3OC(=N)C2C#N)cc1COc1ccc(F)cc1F (stereo not given)	none
COc1ccc(N=Cc2cc3c(cc2O)OC(=N)C(C#N)C3c2cccc(F)c2)cc1 (stereo not given)	none
CCOC(=O)c1sc(SC)c(C#N)c1O	none
CN1CCN(c2ccc(-c3nc(CCCc4ccccc4)no3)cn2)CC1=O	none
O=C(c1ccc(Cl)cc1)N1CCCCC(Sc2nc3sc4c(c3c(=O)n2-c2ccccc2)CCC4)C1=O (stereo not given)	none
Cc1ccc(/C=C2\N=C(c3ccc(C)cc3)OC2=O)cc1	none
CC(=O)NC1=NC(=O)/C(=C/c2cc(C)n(-c3cccc(C(=O)O)c3)c2C)S1	RBX1-CUL1 inh 50
CCSc1ncc(Cl)c(C(=O)NCCOC)n1	none
O=C(O)c1cccc(-c2ccc(-c3nc4sc5c(c4c(=O)[nH]3)CCCC5)o2)c1	RBX1-CUL1 inh 97.4
CC1=NN(c2ccc(C(=O)O)cc2)C(=O)/C1=C/c1cc(Br)ccc1OCc1ccccc1	none
COc1c(Br)cc2ccccc2c1-c1c(OC)c(Br)cc2ccccc12	none
NC(=O)C1CCCN(Cc2ccc3c(c2)CN(Cc2cccn2-c2ccc(Cl)cn2)CCO3)C1 (stereo not given)	none
Cc1ccc2nc(/C(C#N)=C/c3coc4ccccc4c3=O)[nH]c2c1	RBX1-CUL1 inh 26
O=C1NN(c2cccc(Cl)c2)C(=O)/C1=C/c1ccccc1O	none
O/N=C1\CSCc2ccccc21	none
O=c1sc2ncccc2n1-c1ncccc1[N+](=O)[O-]	none
CCOC(=O)c1sc(Nc2ccccc2)c(C(=O)OCC)c1C	none
CC1CCN(S(=O)(=O)c2ccc(N3C(=O)C(C)(C)CS3(=O)=O)cc2)CC1	none
CCN(CC)c1ccc(/C=C2\C(=O)N(c3nnc(C)c(=O)[nH]3)N=C2C)cc1	RBX1-CUL1 inh 57.1
Cc1ccccc1NC(=O)c1c(C)nc(SCC(=O)c2ccc(O)c(O)c2)c(C#N)c1-c1cccnc1	RBX1-CUL1 inh 28
O=c1c(SCc2ccccc2)c(SCc2ccccc2)cnn1-c1ccccc1	none
CCCCCCCCCCCCCCCC[n+]1ccc(/C=C/c2ccc(N(C)C)cc2)cc1	RBX1-CUL1 inh 29
CCOc1ccc(/C=C/C(=O)C2=CC(Br)=CCC(=NC)C2=O)cc1	none
CCN(C(=O)c1cc2c(=O)n3cccc(C)c3nc2n1C)c1cccc(C)c1	none
O=C1NN(c2ccccc2)C(=O)/C1=C/c1cc(Br)ccc1OCc1ccc(Cl)c(Cl)c1	RBX1-CUL1 inh 72
COc1ccc2c(c1)C=Cc1ccccc1O2	none
O=C(NCc1ccc(F)cc1)NC(=O)C(F)(F)F	none
CCCCCCOc1ccccc1/C=C1\C(=O)N(c2ccc([N+](=O)[O-])cc2)N=C1c1ccccc1	none
CCc1ccc(NC(=O)Cc2ccc(Cl)cc2)cc1	none
O=C(O)c1ccccc1-c1occ(C(=O)c2ccccc2)c1C(=O)O	none
COC12C=CC(CC1)C1C(=O)c3c(OC(=O)OCc4ccccc4)ccc(O)c3C(=O)C12 (stereo not given)	RBX1-CUL1 inh 27
Cc1ccc(SC2CCN(C(=O)CCn3nnnc3CN3CCOCC3)CC2)cc1	none
O=C(Nc1ccc(C(F)(F)F)cc1)C1CCN(Cc2ccccc2F)CC1	none
COCC(=O)N1CCCC(CNC(=O)Cc2ccc(OC)cc2)C1 (stereo not given)	none
C[n+]1oc(-c2ccccc2)cc1/C=C/c1ccccc1	none
CCSc1nnc(NC(=O)c2ccc([N+](=O)[O-])cc2[N+](=O)[O-])s1	none
O=C1NC(=S)N(c2cccc(Br)c2)C(=O)/C1=C/c1ccc(O)cc1	none
O=C(Nc1ccc(N2CCCC2)c(Cl)c1)c1cccc2ccccc12	none
Clc1ccc(-c2csc(Nc3nc(-c4ccccc4)cs3)n2)cc1	none
Fc1cccc(COc2cccc3c2Oc2nc4ccccc4nc2O3)c1	none
N#Cc1c(N)nc(SCC(=O)c2ccc(O)c(O)c2)c(C#N)c1-c1ccc(OCc2ccccc2)cc1	none
Cc1ccc(-c2nnc(-c3ccccc3)nc2NCCCO)cc1	none
O=C(Oc1ccccc1C(=O)Oc1ccccc1)c1ccccc1	none
CCC(C)Oc1ccc(/C=C2\C(=O)N(c3ccccc3)N=C2C)cc1Br (stereo not given)	none
CC(=O)N=C1C(=O)c2ccccc2C(=O)C1N1CCN(c2ccc(F)cc2)CC1 (stereo not given)	none

Bioassay records from PubChem BioAssay.
